# The sample as a whole holds a higher share of hits than the screen did.
# Shiga toxin inh: blocks Shiga toxin action in Vero cells | Vero cells, Shiga toxin protein synthesis inhibition reporter | inhibition, % at 38.7 µM | hit rate 9.2% among 290,000; in the data active = inhibition mostly above about 28%, no sharp cut-off; inactive = mostly below about 43%; also: 0% is about no effect
# AmpC detergent: AmpC beta-lactamase inhibition with detergent present; AmpC hydrolysis of nitrocefin, absorbance 480 nm, 0.01% Triton; hit rate 0.041% among 370,000; Potency, µM (highest dose often 114 µM), inactives show at the top dose activity change, negative = inhibition, most hits filed as inhibitors; AID 485294;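 also: potency is read from the fitted curve at half-maximal effect; 0% = no-compound wells and -100% = no-enzyme wells; nearly all actives have a fitted effect of over 25% in size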
# Target sequence (P00811 whole entry, looked up): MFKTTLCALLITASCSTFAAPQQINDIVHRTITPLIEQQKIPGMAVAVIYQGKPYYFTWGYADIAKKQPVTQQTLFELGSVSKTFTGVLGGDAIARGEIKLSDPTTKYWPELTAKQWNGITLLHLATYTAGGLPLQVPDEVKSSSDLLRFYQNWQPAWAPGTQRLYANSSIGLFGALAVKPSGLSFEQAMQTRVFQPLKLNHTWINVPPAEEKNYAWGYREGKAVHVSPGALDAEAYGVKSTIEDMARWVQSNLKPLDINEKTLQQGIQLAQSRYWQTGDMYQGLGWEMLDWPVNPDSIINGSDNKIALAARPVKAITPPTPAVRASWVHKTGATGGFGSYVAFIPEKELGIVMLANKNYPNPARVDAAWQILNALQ
#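 AmpC (5.3 nM in the dispensed reagent) in 20 mM phosphate pH 7.0 with 0.01% (detergent screen) or 0.0001% Triton X-100 was preincubated with compounds for 15 min at room temperature. Nitrocefin was then added from an 800 uM solution, and hydrolysis was followed at 480 nm.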
# AMA1-RON2 inh: inhibitors of Plasmodium falciparum AMA1-RON2 interaction | AID 720542 | hit rate 0.2% among 360,000 | Potency, µM (series often up to 58.2 µM), without a hit: at the highest dose activity change, negative = inhibition, actives largely listed as inhibitors | AlphaScreen AMA1-biotinylated RON2 peptide binding;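 also: potency is read from the fitted curve at half-maximal effect; 0% = vehicle wells and -100% = peptide control; nearly all actives have a fitted effect of over 45% in size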
#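 AMA1 (3D7) with his tag at 25 nM final met compounds first, then biotinylated RON2 peptide at 25 nM; detection used donor plus acceptor beads, 10 µg/mL apiece, read by AlphaScreen after 30 min at room temperature.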
# SARS PLP yeast: inhibitors of SARS-CoV papain-like protease in yeast. hit rate 0.19% among 330,000. Potency, µM (doses to about 32.9 µM), for inactives: top-dose activity, positive = growth rescue, actives largely listed as activators. S. cerevisiae expressing SARS-CoV PLpro, growth rescue; calls by dose curve; also: potency is read from the fitted curve at half-maximal effect; 0% is about no effect; nearly all actives have a fitted effect of over 55% in size
# Cycloheximide cs: counter-screen for Shiga toxin inhibitors: cycloheximide protein synthesis inhibition; cell reporter, cycloheximide protein synthesis inhibition counterscreen; max response, %; hit rate 12% among 300,000; in the data active = max response mostly above about 13%, no sharp cut-off; inactive = mostly below about 14%; also: read at 38.3 µM for the half of the compounds with a filed dose; 0% is about no effect
# AmpC inh no detg: AmpC beta-lactamase inhibition without detergent; P00811; AmpC nitrocefin hydrolysis, absorbance 480 nm, 0.0001% Triton; Potency, µM (series often up to 57.1 µM), inactives show at the highest dose activity change, negative = inhibition, hits mostly inhibitors; hit rate 0.52% among 330,000; AID 485341;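 also: potency is read from the fitted curve at half-maximal effect; plate controls were no compound for no effect and no enzyme for full effect; nearly all actives have a fitted effect of over 20% in size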
#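 20 mM phosphate pH 7.0 + 0.01% (detergent screen) or 0.0001% Triton X-100; 5.3 nM AmpC reagent; cpd preinc 15 min RT; nitrocefin (800 uM stock) to start; A480 q20 s × 4 min; Activity was normalised to no-enzyme and no-compound control wells.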
# An asterisk follows results filed as active; ? = inconclusive; . = no result given; + = active, no number; [ ] = dose if it differs, or a comment. Unless noted, calls follow the shape of the dose curve; as a rule, active = well fitted curve in the direction sought with a large enough effect; inconclusive = small, poorly fitted or top-dose-only effect, or another doubt; inactive = no such curve, though single readings can be large; an effect the other way counts as inactive or inconclusive.
SMILES,Shiga toxin inh,AmpC detergent,AMA1-RON2 inh,SARS PLP yeast,Cycloheximide cs,AmpC inh no detg
Cc1cccc(NC(=O)c2cc3ccccc3oc2=O)c1,.,?,-1.7%,8.0%,41.2*,-14.2%
COc1ccc2oc(C(=O)OCC(=O)NCC3CCCO3)c(C)c2c1 (stereo not given),.,-11.2%,4.5%,-5.9%,.,-21.7%
CC(c1ccco1)N(C(=O)COc1ccc(Cl)cc1Cl)c1ccccn1 (stereo not given),125.8*,-5.5%,-3.1%,-6.7%,53.2*,14.9%
O=C(CSc1ncc(-c2ccc(F)cc2)n1Cc1ccco1)Nc1ccc2c(c1)OCO2,110.2*,-5.3%,-9.0%,.,39.5*,.
CCCN1Cc2cccc(C(=O)Nc3ccccc3F)c2C1=O,.,14.4%,.,.,.,.
Cc1ccc(N(C)C(=O)C2CCCN2S(=O)(=O)c2ccc3c(c2)n(C)c(=O)c(=O)n3C)cc1 (stereo not given),4.6,3.1%,-5.6%,0.1%,-1.2,39.1%
CC(C)(C)OC(=O)NOCC(=O)N(CC(=O)c1ccccc1)Cc1ccccc1,.,?,3.7%,-14.8%,.,0.6%
Cc1ccc(NC2=NCC(=O)N2Cc2cccs2)cc1C,24.0,-5.3%,-3.0%,-0.1%,28.8*,-4.0%
CCC(C)[C@H](NC(=O)Nc1ccc2c(c1)OCCO2)C(=O)OC (stereo not given in full),11.4,2.9%,5.3%,-1.7%,6.0,0.2%
Cc1ccc(C(=O)Nc2cc3nn(-c4ccccc4)nc3cc2Cl)c(C)c1,.,1.6%,.,.,.,.
CCOc1ccc(CNC(=O)C(=O)c2cn(CC(=O)N3CCOCC3)c3ccccc23)cc1OC,6.5,-14.0%,27.8%,0.3%,10.1*,204.1%
O=C(Nc1cc(C(F)(F)F)ccc1Cl)C(Sc1n[nH]c(=O)[nH]c1=O)c1ccccc1 (stereo not given),-9.0,0.0%,0.0%,0.1%,-1.1,-52.1%
COc1ccc(C(=O)NC(=S)NC(C)(C)C)cc1Br,71.1*,-4.6%,40.0%,?,20.7*,57.3%
CCCc1cc(C(=O)Nc2cc(OC)ccc2OC)cs1,30.3*,-0.6%,11.9%,-6.6%,17.8*,-25.0%
O=C1CCCC(O)=C1C=Nc1cccc(C(F)(F)F)c1,3.4,-15.9%,19.9%,0.8%,9.2,1.0%
CCN1CCN(S(=O)(=O)c2ccc(C(=O)Nc3sc4c(c3C(N)=O)CCN(CC)C4)cc2)CC1,-34.8,5.0%,-7.5%,-3.5%,-5.4,57.2%
Cc1nn2cc(-c3ccccc3)nc2s1,59.0,-14.3%,-3.2%,-1.4%,32.0*,-13.4%
CC(=O)Nc1ccc(NC(=O)C2CC(=O)N(c3ccccc3Cl)C2)cc1 (stereo not given),-10.0,13.2%,2.7%,-3.0%,3.9,-14.3%
CCOc1ccccc1OCC(=O)Nc1cc2c(cc1C(=O)O)OCCCO2,2.5,3.5%,1.6%,5.8%,-4.0,-25.1%
O=C(COc1ccccc1Cl)Nc1cccnc1,72.8*,-5.4%,0.0%,-1.8%,39.6*,-17.0%
O=C1NC2(CCCCCC2)C(=O)N1Cc1cccc(Cl)c1,-4.2,2.1%,-8.2%,0.3%,3.2,-58.5%
CC(=O)Cc1nsc(NC(=O)c2cccs2)n1,15.9,?,-2.2%,-4.7%,30.7*,-29.1%
CC1CN(S(=O)(=O)c2cccc(C(=O)NNC(=O)C(C)Oc3ccccc3F)c2)CC(C)O1 (stereo not given),.,?,122.1%,-3.5%,.,-7.1%
O=C(c1ccccc1Br)N1CCCC(c2nc(-c3cccs3)no2)C1 (stereo not given),113.8*,-2.6%,-3.0%,-12.5%,35.9*,16.6%
COc1ccc(C2CC(=O)Nc3c2c(=O)[nH]c2nc4ccccc4n32)cc1OC (stereo not given),.,-1.9%,.,.,.,.
SMILES,Shiga toxin inh,AmpC detergent,AMA1-RON2 inh,SARS PLP yeast,Cycloheximide cs,AmpC inh no detg
CNS(=O)(=O)c1ccc2nc(NC(=O)/C=C/c3ccco3)sc2c1,25.9,6.5%,-4.9%,-5.8%,12.9,-19.9%
C/C(=N\NC(=O)C1CCCC1)c1ccc(NC(=O)C(F)(F)F)cc1,.,.,1.4%,.,.,.
Cc1ccc(OCc2ccc(-c3ccccc3)cc2)c([N+](=O)[O-])n1,29.2,?,-13.2%,5.6%,25.1*,8.0%
CS(=O)(=O)N1N=C(c2ccccc2)CC1c1cccs1 (stereo not given),14.9,-4.5%,1.9%,-1.3%,1.2,-1.7%
CCC(=O)n1nc(-c2cccnc2)nc1NCc1ccccc1,9.0,-0.2%,-3.4%,-1.0%,1.9,-2.4%
OCCOc1ccc(C2=NCCO2)cc1,58.4,2.6%,-4.9%,5.7%,15.1*,-18.3%
CCNc1ccc(C(=O)O)cc1N,60.9*,?,17.8%,2.0%,32.1*,-31.4%
CCOc1ccc(CN(C)C(C)C(=O)Nc2ccc([N+](=O)[O-])cc2Cl)cc1OC (stereo not given),-6.4,?,14.5%,24.2%,-1.4,-19.2%
CC(C)C(=O)Nc1ccc(C(=O)Nc2nnc(C(C)C)s2)cc1,44.3*,6.6%,-0.4%,0.8%,30.8,-20.4%
O=C(Nc1ccc(Cl)c(S(=O)(=O)N2CCOCC2)c1)C1CCCC1,.,.,22.1%,6.9%,.,-42.2%
COc1cc2[nH]c(=S)nc(NCc3ccc(C)cc3)c2cc1OC,-10.1,-1.7%,84.1%,-1.6%,-2.1,6.0%
O=S(=O)(Nc1ccc(NS(=O)(=O)c2ccccc2)c2ccccc12)c1ccccc1,.,.,-6.5%,.,.,.
O=C(CSc1nnc(Nc2ccccc2)s1)Nc1cccc(S(=O)(=O)N2CCCCC2)c1,57.6*,?,3.4%,1.9%,49.5*,-17.3%
C/C(=N\N1CCCCC1)c1c(O)[nH]c(=O)[nH]c1=O,9.6,8.8%,-4.1%,?,18.0*,1.0%
CC(C)(C)c1ccc(C(=O)NC(=S)Nn2cnnc2)cc1,120.4*,-1.9%,65.8%,-12.9%,18.5*,-18.6%
COc1cc(/C=C2/SC(=S)N(CC3CCCO3)C2=O)ccc1O (stereo not given),41.2*,-5.3%,?,-25.6%,20.7*,-8.7%
Cc1cccc(NC(=O)CC2c3ccccc3Oc3ccccc32)c1,-6.3,?,13.7%,7.9%,0.6,-40.2%
COc1ccc(OC)c(CNC(=O)c2coc(=O)c3ccccc23)c1,-4.4,-11.3%,-3.0%,3.2%,-3.8,-10.6%
COc1ccc(CNC(=O)C(=O)c2cn(CC(=O)N3CCOCC3)c3ccccc23)cc1,25.3,-1.9%,-1.2%,-4.1%,15.3,126.2%
c1ccc(CCCc2nc(-c3cccnc3)no2)cc1,43.1*,-13.7%,-2.0%,-8.0%,19.1*,-5.4%
O=[N+]([O-])c1ncccc1OCc1ccc(-c2ccccc2)cc1,40.8,8.5%,-9.0%,0.7%,18.7*,10.1%
CN1CCC(N(C)C(=S)Nc2ccc(SC(F)F)cc2)CC1,+,-3.0%,0.7%,14.7%,24.4*,-17.5%

# Source: PubChem BioAssay (National Center for Advancing Translational Sciences (NCATS))
